Compounds without any hit were thinned out: in the full panel of roughly 83,000, 20% have a hit.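 Values shown are percent growth following 48 h exposure of cells in 96-well plates to a single concentration of compound; below 10 was considered active.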 Values without a mark were called inactive. The source made the active and inactive calls.

This is an account of results in PubChem BioAssay (NCI).

Holding throughout (assay): NCI-60 one-dose screen, 48 h (100 = growth as untreated, 0 = no growth, -100 = all killed)
What all share (conditions): 10 µM unless noted

The test system of test [1] is SR leukemia.
Test [2] relates to OVCAR-8 ovarian.
The subject of test [3] is OVCAR-5 ovarian.
Test [4] relates to OVCAR-4 ovarian.
Test [5] relates to SK-OV-3 ovarian.
Test [6] relates to IGROV1 ovarian.
For test [7], the system named is HS 578T breast.
For test [8], the system named is NCI/ADR-RES ovarian.
Test [9] deals with T-47D breast.
For test [10], the system named is BT-549 breast.
Test [11] relates to MDA-MB-435 melanoma.
Test [12] has as its system SW-620 colon.
Test [13] has as its system MCF7 breast.
Test [14] deals with HCT-116 colon.
For test [15], the system named is HCC-2998 colon.
Test [16] concerns KM12 colon.
The test system of test [17] is RPMI-8226 leukemia.
The subject of test [18] is OVCAR-3 ovarian.

With `O=C(Nc1nc2ccc([N+](=O)[O-])cc2s1)Nc1ccccc1Cl`, the growth was 18.1% in test [1]; 12.8% in test [2]; 81.8% in test [3]; 14% in [4]; 22.8% in test [5]; 39.1% in test [6]. Besides, the growth was 46.9% in [7]; 47.1% in test [8]; -0.208% (active) in [9]; 36.9% in test [10]; 19.6% in [11]; 46.1% in test [12]. The growth is 55.8% in [13], 21.4% in test [14], 47.6% in [15] and 26.4% in test [16].
Regarding `COc1cc2nc(Cl)nc(Nc3cccc(C4=Nc5c(N)nc(N)nc5NC(c5ccc(F)cc5)C4)c3)c2cc1OC` (stereo unspecified), the growth is -3.6% (active) in [17]; 51.6% in test [2]; 107% in [3]; 96.6% in test [4]; 117% in test [5]; 80.8% in test [6]. Also, the growth in test [18] is 61%; in test [7], 86.1%; in test [8] it was 80%; in test [9] it was 63.7%; in test [10], 78.1%; in test [11], 77.2%. For the same compound, the growth in test [12] is 12.7%; in [13], -5.06% (active); in test [14], -41.7% (active); in [15], 22.9%; in test [16], 34.1%.
`COc1cc2oc(-c3cccc(NC(=O)c4cc(N)ccc4Cl)c3)cc(=O)c2c(OC)c1OC`: the growth in test [1] is 82.6%; in test [3], 109%; in test [4] it was 97.6%; in [5], 124%; in test [6], 99.5%; in test [18], 104%. Moreover, the growth in [7] is 114%; in [8], 100%; in test [9] it was 62.4%; in [10], 89.4%; in test [11], 89.5%; in test [12] it was 110%. The growth in [13] was 96.1%; in test [14], 101%; in test [15], 101%; in test [16], 96.4%.
Regarding `COc1cccc2cc(-c3cc4ccccc4[nH]3)/c(=N\NC(=O)c3ccc(Cl)cc3)oc12`, the growth was 25.7% in test [1]; 20.7% in test [2]; 49.2% in [3]; 9.76% (active) in test [4]; 39.5% in test [5]; 26.3% in [6]. The growth in test [18] is 14.7%; in [7], 77%; in test [9], 13.3%; in [10], 58.3%; in test [11] it was 44.7%; in test [12], 38.3%. In addition, the growth was 8.32% (active) in test [13], 21.8% in test [14], 69% in [15] and 28.2% in [16].
`COc1cc(OC)c(S(N)(=O)=O)cc1C(C)=O`: the growth in [17] was 103%; in [2], 104%; in [3], 107%; in [4], 102%; in [5], 109%; in [6] it was 112%. Moreover, the growth was 112% in [7]; 111% in test [8]; 98.3% in test [9]; 115% in test [10]; 107% in test [11]; 113% in test [12]. For the same compound, the growth in [13] was 89.8%; in test [14], 114%; in test [15], 106%; in [16] it was 104%.
Turning to `Cc1cc(-c2ccc(Cl)cc2)n(Cc2nnc(SCC(=O)Nc3ccc(S(N)(=O)=O)cc3)n2C2CCCCC2)n1`, the growth in test [17] is 102%; in test [2], 99.2%; in test [3] it was 107%; in test [4] it was 109%; in test [5], 106%; in test [6], 104%. Further, the growth in test [7] was 100%; in test [9], 108%; in test [10], 124%; in test [11] it was 109%; in [12], 107%; in [13] it was 91%. The growth in test [14] is 107%; in test [15], 110%; in test [16] it was 108%.
Consider `COc1cc2nc(Cl)nc(Nc3cccc(C4=Nc5c(N)nc(N)nc5NC(c5ccc(Br)cc5)C4)c3)c2cc1OC` (stereo unspecified), for which the growth in test [17] was -2.07% (active); in test [2], 54.6%; in [3] it was 113%; in test [4], 103%; in [5] it was 125%; in [6], 94.1%. The growth in test [18] is 72.6%; in [7], 79.8%; in [8], 86.6%; in [9], 85.1%; in test [10], 87.8%; in [11], 47.4%. Also, the growth is 46.5% in test [12]; 39.3% in test [13]; -10.5% (active) in test [14]; 41.5% in test [15]; 24.3% in [16].
`COc1cccc(C(=O)Nc2cccc(C#Cc3cccc4[nH]nc(N)c34)c2)c1`: the growth in [17] was 39.2%; in test [2], 50.4%; in [3], 69.2%; in test [4], 67.8%; in test [5], 86.7%; in test [6] it was 59.9%. Besides, the growth in [7] is 66.4%; in test [8], 45.5%; in test [9], 38%; in test [10] it was 121%; in [11], 1.93% (active); in test [12], 34%. Moreover, the growth in test [13] is 30.7%; in [14] it was 33.1%; in test [15] it was 45.9%; in [16] it was 12.6%.
Turning to `CC(C)(O)c1cncc(-c2ccc3ncnc(NCc4ccccc4)c3c2)c1`, the growth in test [1] was 92.2%; in [2], 102%; in [3], 62.5%; in test [4], 77.3%; in test [5], 110%; in [6] it was 34.2%. The growth was 83.8% in test [18]; 73.2% in test [7]; 103% in [8]; 64.2% in test [9]; 92.3% in test [11]; 98.9% in test [12]. The growth is 58.5% in test [13], 97.8% in test [14], 92.8% in test [15] and 101% in test [16].
Regarding `C[C@H](CCC(=O)NCc1ccc(C(=O)Nc2ccccc2N)cc1)[C@H]1CC[C@H]2[C@@H]3[C@@H](O)C[C@@H]4C[C@H](O)CC[C@]4(C)[C@H]3CC[C@]12C`, the growth in test [1] is 63.4%; in test [3], 67.8%; in [4], 65.3%; in test [5] it was 73.7%; in test [6], 51%; in test [18] it was 64.3%. The growth was 69.6% in test [7]; 99.4% in test [8]; 48% in test [9]; 54.1% in test [10]; 60.2% in [11]; 56% in test [12]. Also, the growth is 45.7% in test [13], 31.2% in test [14], 89.5% in [15] and 64% in [16].
